Assay outcomes (PubChem)
BAZ2B block: blocks human BAZ2B; Q9UIF8; AlphaScreen BAZ2B-H3K14Ac peptide displacement; Potency, µM (highest dose often 114 µM), for the others: at the highest dose activity change, negative = inhibition, actives largely listed as inhibitors; actives 4.4% (n = 360,000); AID 504333; further: on the % scale 0 is the no-effect control and ±100 the full control effect; nearly all actives have a fitted effect of over 60% in size
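BAZ2B 50 nM plus b-H3(5-23)K14Ac 50 nM, PBS pH 7.4/0.01% Tween-20, 30 min RT; compound added (max 110 uM), 30 min RT; streptavidin donor/Ni-chelate acceptor beads 10 ug/mL final, 20 min dark; AlphaScreen read.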
JMJD2A Tudor: blocks the human JMJD2A Tudor domain | AlphaScreen JMJD2A-Tudor / H3K4me3 peptide binding | O75164 | actives 4.4% (n = 390,000) | Potency, µM (titrated, usually from 114 µM), for inactives: at the top dose activity change, negative = inhibition, most hits filed as inhibitors; further: on the % scale 0 is the no-effect control and ±100 the full control effect; nearly all actives have a fitted effect of over 50% in size
Sfp PPTase inh: Sfp phosphopantetheinyl transferase inhibition. AID 1490. Biochemical Sfp PPTase activity, qHTS. actives 3.5% (n = 310,000). Q9F4F7. Potency, µM, for inactives: largest response in the series, negative = inhibition, most hits filed as inhibitors;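 further: the enzyme is Sfp with the accession as filed and its product quenches rhodamine fluorescence; 0% = enzyme reaction without inhibitor and -100% = no enzyme wells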
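Sfp 15 nM + cpd, 15 min RT; start w/ rhodamine-CoA 5 uM, BHQ-2-YbbR 12.5 uM (final); 50 mM Hepes pH 7.6, 10 mM MgCl2, 0.01% NP-40, 0.01% BSA; read 525/598 nm at 0 and 30 min.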
L3MBTL1 block: blocks human L3MBTL1; Q9Y468; AlphaScreen L3MBTL1–H3K9me1 peptide binding; Potency, µM (highest dose often 57.1 µM), without a hit: at the top dose activity, negative = inhibition, usual class: inhibitors; actives 0.66% (n = 230,000); further: on the % scale 0 is the no-effect control and ±100 the full control effect; nearly all actives have a fitted effect of over 60% in size
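First, the protein-peptide complex forms for 30 min at room temperature (L3MBTL1 50 nM, biotinylated H3K9me1 peptide 75 nM). Next, compounds are pin-transferred and incubated 30 min. Finally, AlphaScreen beads are added and read after 30 min.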
G9a block: G9a (human) methyltransferase inhibition; AID 504332; G9a H3K9 monomethylation, AlphaScreen, 2 h; Q96KQ7; Potency, µM (series often up to 102 µM), for inactives: top-dose activity, negative = inhibition, most hits filed as inhibitors; actives 8.8% (n = 350,000); further: on the % scale 0 is the no-effect control and ±100 the full control effect; nearly all actives have a fitted effect of over 75% in size
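Compounds were preincubated with 20 nM G9a for 15 min, after which biotinylated H3K9 peptide (500 nM) and SAM (20 uM) started a 2 h room-temperature reaction. Monomethylated product was quantified by antibody-based AlphaScreen chemiluminescence.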
HP1b chromo inh: blocks HP1-beta chromodomain binding to methylated histone tails; actives 0.56% (n = 390,000); AlphaScreen HP1-beta / biotin-H3K9me3 peptide binding; AID 540317; Potency, µM (top dose mostly 114 µM), for inactives: at the top dose activity change, negative = inhibition, most hits filed as inhibitors; further: nearly all actives have a fitted effect of over 70% in size
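HP1-beta protein (50 nM final) preincubated 30 min at room temperature with biotinylated H3(1-18)K9me3 peptide (50 nM) in PBS pH 7.4, 0.01% Tween-20, then compound added for 30 min. AlphaScreen streptavidin donor/nickel chelate acceptor beads (10 ug/mL final), 30 min dark, luminescence read.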
* marks the source's active call; other numbers are inactive results; ? = inconclusive; . = no result given; ! = not confirmed by another sample; [ ] = remark or other dose. Shown are actives, neighbours in structure and some others; about 12% of the full set was active somewhere. The call rests on the fitted dose curve; in most records, active means well fitted curve in the direction sought with a large enough effect; inconclusive means small, poorly fitted or top-dose-only effect, or another doubt; inactive means no such curve, though single readings can be large; an effect the other way counts as inactive or inconclusive. Potency means the concentration at half of the fitted maximal effect.

SMILES	BAZ2B block	JMJD2A Tudor	Sfp PPTase inh	L3MBTL1 block	G9a block	HP1b chromo inh
Cc1nc(-c2ccc3c(c2)OCCO3)cs1	-16%	-11%	?	-13%	32µM*	8%
CCCC[C@@H](NC(=O)[C@@H](Cc1cn(C(=O)OC)c2ccccc12)NC(=O)[C@H](CC(C)(C)C)NC(=O)N1[C@H](C)CCC[C@@H]1C)C(=O)O	.	.	18%	.	21%[59 µM]	.
Cc1ccc(C2/C(=C(/O)c3ccccc3)C(=O)C(=O)N2CCN2CCOCC2)o1 (configuration not stated)	-30%	-29%	-1%	-8%	?	35%
CC(C)=CCC/C(C)=C/CC/C(C)=C/CC/C(C)=C/C(=O)O	.	.	4%	.	.	.
N[C@H](C(=O)O)c1cc(O)cc(O)c1	.	.	45µM*!	.	33%[59 µM]	.
C/C(=N\NC(=O)c1ccc(Cl)cc1)c1ccccn1	7.9µM*	25µM*	8%	?	.	23%
CC1CCC(C(=O)c2c(O)c3ccccc3oc2=O)CC1 (configuration not stated)	9%	-19%	13%	.	50µM*	15%
Cc1oc(-c2ccc(Cl)cc2)nc1CS(=O)CC(=O)NCCc1ccccc1 (configuration not stated)	-13%	-27%	.	.	6%[59 µM]	20%
COc1cc(CCC(=O)NCc2ccc3c(c2)CCN3C(=O)c2ccccc2)cc(OC)c1OC	-7%	-14%	.	.	-2%[59 µM]	21%
COc1cccc(C2c3[nH]c4ccccc4c3CCN2Cc2cccn2-c2ncccn2)c1 (configuration not stated)	?	?	2%	-8%	40µM*	?
Cc1ccccc1C1CC(=O)Oc2ccc(O)cc21 (configuration not stated)	.	.	126µM*	.	10µM*	.
O=C(NCCCN1CCc2ccccc2C1)C1CCN(S(=O)(=O)N2CCCC2)CC1	50µM*	-25%	-9%	7%	27%[0.501 µM]	16%
Cc1nc2ccc(S(=O)(=O)NC(CC(C)C)C(=O)NCc3ccc(Cl)cc3)cc2s1 (configuration not stated)	-3%	-13%	.	.	7%[59 µM]	12%
CN1/C(=C/c2cccc[n+]2C)Sc2ccccc21	?	?	-16%	.	25µM*	47%
O=C(NCN1CCc2ccccc2C1)c1cnccn1	15%	6.3µM*	3%	-2%	22%[59 µM]	10%
CC1(C)C2CCC(C2)C1(C)NC(=O)CNC1CCCCC1 (configuration not stated)	50µM*	-34%[11.4 µM]	-7%	16%	13µM*	-26%
O=C(Nc1nnc(-c2ccc(Cl)s2)o1)C1CC1	.	-27%	5%	.	-49%	30%
Cc1onc(-c2ccccc2)c1C(=O)N/N=C/c1ccc(O)c([N+](=O)[O-])c1	-23%	-15%	18%	.	-6%	6%
CCn1cc(S(=O)(=O)c2cccc(Cl)c2)c(=O)c2cc(F)c(N3CCN(C)CC3)cc21	2%	-5%	.	.	-5%[59 µM]	38%
COc1ccc(N=C2S/C(=C\c3cc(C)n(C)c3C)C(=O)N2CC(C)C)cc1	?	40µM*	-9%	-22%	-12%[12.7 µM]	?
Cc1ccc(NC(=O)CCn2c(=S)oc3ccccc32)cc1	-15%	-3%	4%	.	-25%	55%
C[C@H]1Cc2c(-c3ccccc3)nc3c(c2CO1)CN(C(=O)C1CCCCC1)CC3	.	.	21%	.	.	.
Oc1ccc(/C(Cc2ccc3ccccc3n2)=N\Nc2ccccc2)c(O)c1	?	50µM*	-30%	.	7.9µM*	71µM*
Cc1c(P(=S)(c2ccccc2)c2ccccc2)[n+]2ccccc2n1CC(=O)c1ccccc1	.	-26%	.	.	.	.
CC(=O)NC1C(=O)N(CCN2CCOCC2)c2ccc(C)cc21 (configuration not stated)	5µM*	7.1µM*	79µM*	.	20µM*	?
SMILES	BAZ2B block	JMJD2A Tudor	Sfp PPTase inh	L3MBTL1 block	G9a block	HP1b chromo inh
CCOC(=O)c1c(NC(=O)OC)sc2c1CCC2	-3%	13%	32µM*	7%	-9%[59 µM]	14%
COc1cc(/C=N/n2c(-c3ccc4c(c3)NC(=O)CO4)csc2=Nc2cccc(C)c2)ccc1O	8.9µM*	?	-27%	?	10µM*	?
COC(=O)c1ccc(NC(=O)c2cc3sccc3n2C)cc1	?	-33%	45µM*	-17%	71µM*	4%
O=C(CSc1nnc(-c2ccco2)n1Cc1ccccc1)OC1CCCCC1	?	-23%[57.1 µM]	-8%	-6%	50µM*	2%
Cc1ccc(NC2Nc3cc(C)nn3S2)c(C)c1 (configuration not stated)	-25%	?	11%	.	1.1µM*	12%
CS(=O)(=O)Nc1cccc(-c2cnc3ccccc3n2)c1	1%	-14%	-19%	.	45µM*	16%
COc1ccc(NC(=O)CSc2nc3ccccc3c(=O)n2CCC(=O)NC2CCCCC2)c(OC)c1	1%	-17%	.	.	4%[59 µM]	14%
O=C(CCc1ccco1)CCc1ccco1	.	56µM*	.	.	.	?
NC(=O)C[C@@H]1NC(=O)[C@H](CCC(=O)O)NC(=O)c2cc([N+](=O)[O-])cc(I)c2OCC[C@@H](C(N)=O)NC1=O	-35%	-26%	-12%	-9%	28µM*	6%
Nc1c(C(=O)N2CCOCC2)sc2nc(N3CCOCC3)c3c(c12)CCCC3	-14%	?	10µM*	4%	10µM*	5%
Cc1cc(C)c(NC(=O)Cn2nnc(-c3nc(-c4ccncc4)no3)c2N)c(C)c1	-11%	3%	.	.	?	27%
CCOC(=O)c1c(C)[nH]c(O)c1C=Nc1ccccc1	50µM*	?	?	-9%	1%	-17%
